Screening results (PubChem)
A selection: hits, their analogues and other compounds. The true share with any hit is near 4.8%.
APP 5'UTR act – APP 5'UTR luciferase reporter activation; AID 1276; SH-SY5Y APP 5'UTR luciferase reporter, luminescence; zero percent = DMSO vehicle wells; 1% of 190,000 active; activation, % at 2 µM;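 active = activation above a set limit, based on mean plus 3 SD of controls, cut at about 140% in these data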
APP 5UTR inh – APP translation inhibition; 0.82% of 190,000 active; inhibition, % at 2 µM; AID 1285; SH-SY5Y APP 5'UTR-luciferase reporter, luminescence;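 active = inhibition above a set limit, derived from the sample mean plus 3 SD, cut at about 45% in these data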
STAT1 act – STAT1 signaling activation | NIH 3T3 STAT1-luciferase reporter, IFN-gamma, luminescence; 100% = IFN-gamma alone, no compound | activation (% of control), % at 5.5 µM | 2.6% of 200,000 active;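 active = activation above the screen-wide mean activation plus 3 SD, cut at about 130% in these data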;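 also: raw ratio to IFN-gamma control signal so 100% means no change and 0% no light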
Hsp70 act – switches on Hsp70 transcription. activation, % at 10 µM. 0.04% of 200,000 active. HeLa Hsp70 promoter luciferase reporter, luminescence; scaled: vehicle 0, proteasome-inhibitor control 100%;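 active = activation above the mean across all tested compounds plus 3 SD, cutoff set per campaign, cut at about 5.5% in these data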;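 also: 100% = MG132 at 30 µM as the positive control and 0% = DMSO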
Wee1 degr inh – human Wee1 degradation inhibition, primary screen. P30291. HeLa Luc-Wee1K328M stability, luciferase luminescence; 100% = proteasome inhibitor MG132 effect. reporter increase, % at 5 µM. 1.2% of 220,000 active. AID 1321;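 active = activation above the mean of all tested compounds plus 3 SD, set per screening run, cut at about 8.8% in these data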;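 also: cells exposed to compound for 20 h before luminescence read; 0% = DMSO alone and 100% = MG132 at 30 µM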
Target sequence (P30291 whole entry K328M): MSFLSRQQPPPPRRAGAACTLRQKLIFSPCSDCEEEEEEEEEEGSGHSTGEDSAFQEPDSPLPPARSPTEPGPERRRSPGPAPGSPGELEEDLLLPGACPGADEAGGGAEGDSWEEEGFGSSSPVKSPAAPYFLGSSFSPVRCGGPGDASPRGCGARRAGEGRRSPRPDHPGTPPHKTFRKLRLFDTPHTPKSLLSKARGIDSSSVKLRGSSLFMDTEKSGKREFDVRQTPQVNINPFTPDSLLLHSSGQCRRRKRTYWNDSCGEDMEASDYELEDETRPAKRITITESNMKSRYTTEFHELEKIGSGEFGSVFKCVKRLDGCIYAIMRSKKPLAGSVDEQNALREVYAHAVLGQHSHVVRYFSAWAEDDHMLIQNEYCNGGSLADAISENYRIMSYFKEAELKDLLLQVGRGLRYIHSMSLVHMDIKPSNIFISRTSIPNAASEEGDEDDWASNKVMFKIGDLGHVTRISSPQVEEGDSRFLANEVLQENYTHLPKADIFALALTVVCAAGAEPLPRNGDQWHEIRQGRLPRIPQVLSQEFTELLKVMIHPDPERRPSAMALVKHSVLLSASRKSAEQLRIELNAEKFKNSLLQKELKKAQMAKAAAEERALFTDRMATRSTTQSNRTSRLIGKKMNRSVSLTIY
NF-kB expr up – NF-kB expression increase, human neuronal cells. NF-kB reporter expression; stronger effect = higher value. fold change at 12.5 µM. 1.6% of 190,000 active; in the data active = fold change above about 3.3
* hit, by the source's call.

Screening COC(=O)C(C)N(C(=O)c1cccc(Cl)c1)c1c(C)cccc1C (configuration not stated) returned APP 5'UTR act 10, APP 5UTR inh -10, STAT1 act 93, Hsp70 act 0, Wee1 degr inh -5 and NF-kB expr up 1.2.
`CC(C)c1nnc(NC(=O)c2sc3ccccc3c2Cl)s1` gave APP 5'UTR act 18, APP 5UTR inh -18, STAT1 act 126, Hsp70 act 0, Wee1 degr inh 2 and NF-kB expr up 2.5.
`Cc1ccc(NC(=O)/C=C/c2ccco2)nc1` gave APP 5'UTR act -89, APP 5UTR inh 89*, STAT1 act 147*, Hsp70 act 1, Wee1 degr inh 9 and NF-kB expr up 0.89.
Screening Fc1cccc(CSc2nc3ncccc3[nH]2)c1 returned APP 5'UTR act 15, APP 5UTR inh -15, STAT1 act 109, Hsp70 act 1, Wee1 degr inh -3 and NF-kB expr up 1.1.
`CN(C)c1cccc(-c2nnc(SCCCC#N)o2)c1` gave APP 5'UTR act 154*, APP 5UTR inh -154, STAT1 act 121, Hsp70 act 0, Wee1 degr inh 3 and NF-kB expr up 3.1.
COCCNC(=O)C1CC(c2ccc([N+](=O)[O-])cc2)=NO1 (configuration not stated) was read as APP 5'UTR act -10, APP 5UTR inh 10, STAT1 act 103, Hsp70 act 0, Wee1 degr inh 0 and NF-kB expr up 1.3.
`O=C(Nc1nc2c(F)cc(F)cc2s1)c1ccccn1` gave APP 5'UTR act 18, APP 5UTR inh -18, STAT1 act 82, Hsp70 act 0, Wee1 degr inh 3 and NF-kB expr up 4.2*.
`COc1cc(/C=C2\SC(=S)N(N3CCOCC3)C2=O)ccc1O` gave Wee1 degr inh 9.0*.
For NNC(=O)CSCc1nc(-c2ccc(Cl)cc2)cs1 the results were Wee1 degr inh 5.
COc1ccnc(CSC(N)=Nc2ccc(F)cc2)c1 was read as APP 5'UTR act 57, APP 5UTR inh -56, STAT1 act 105, Hsp70 act 0, Wee1 degr inh 1 and NF-kB expr up 1.7.
`COCCN(CCOC)c1ncnc2c1cnn2-c1ccc(Cl)cc1` gave APP 5'UTR act 42, APP 5UTR inh -42, STAT1 act 127, Hsp70 act 0, Wee1 degr inh 5 and NF-kB expr up 1.1.
Cc1cc(C)c2nc(NC(=O)c3ccc(OCC4CCCO4)cc3)sc2c1 (configuration not stated) was read as APP 5'UTR act 14, APP 5UTR inh -14, STAT1 act 107, Hsp70 act 0, Wee1 degr inh -1 and NF-kB expr up 1.4.
`O=C(Nc1ccc([N+](=O)[O-])cc1)c1cn(-c2ccccc2)nc1-c1cc2ccccc2o1` gave APP 5'UTR act -20, APP 5UTR inh 20, STAT1 act 99, Hsp70 act 0, Wee1 degr inh -1 and NF-kB expr up 1.2.
`Nc1nnn(CC(=O)N/N=C/c2cccc3ccccc23)n1` gave APP 5'UTR act -62, APP 5UTR inh 62*, STAT1 act 99, Hsp70 act 0, Wee1 degr inh 4 and NF-kB expr up 1.4.
For O=C1Nc2ccc(S(=O)(=O)NCc3ccco3)c3cccc1c23 the results were APP 5'UTR act 10, APP 5UTR inh -10, STAT1 act 85, Hsp70 act 2 and Wee1 degr inh 2.
Screening COc1ccc(/C=C/C(=O)N2CCC(c3ccccc3)C2)cc1 (configuration not stated) returned APP 5'UTR act 25, APP 5UTR inh -25, STAT1 act 101, Hsp70 act 0, Wee1 degr inh 0 and NF-kB expr up 1.3.
CC(C#N)Sc1nnc(Nc2ccccc2)s1 (configuration not stated) was read as APP 5'UTR act 9, APP 5UTR inh -9, STAT1 act 104, Hsp70 act 0, Wee1 degr inh -2 and NF-kB expr up 2.3.
Cc1cccc(-c2cc3nc4c(c(N5CCOCC5)n3n2)CCCC4)c1 was read as APP 5'UTR act 183*, APP 5UTR inh -183, STAT1 act 116, Hsp70 act 0, Wee1 degr inh -3 and NF-kB expr up 1.4.
CCOC(=O)C1=C(NC(=S)NC(=O)c2ccccc2)c2ccccc2CC1C(C)C (configuration not stated) was read as APP 5'UTR act -6, APP 5UTR inh 6, STAT1 act 103, Hsp70 act 0, Wee1 degr inh 0 and NF-kB expr up 3.7*.
`c1ccc(Nc2nc(-c3cccs3)cs2)nc1` gave APP 5'UTR act 181*, APP 5UTR inh -181, STAT1 act 136*, Hsp70 act 0, Wee1 degr inh 9.8* and NF-kB expr up 9.6*.
Screening CCOC(=O)N1CCN(C(=O)c2oc3ccc(S(=O)(=O)N4CC(C)CC(C)C4)cc3c2C)CC1 (configuration not stated) returned APP 5'UTR act 4, APP 5UTR inh -4, STAT1 act 90, Hsp70 act 0, Wee1 degr inh 0 and NF-kB expr up 0.95.
O=c1oc(-c2ccccc2)nc2sc3c(c12)CCCC3 was read as APP 5'UTR act 48, APP 5UTR inh -48, STAT1 act 136*, Hsp70 act 0, Wee1 degr inh 5 and NF-kB expr up 6.1*.
Cc1cccc(-n2ncc3c(NCc4ccccc4)ncnc32)c1 was read as APP 5'UTR act 48, APP 5UTR inh -48, STAT1 act 121, Hsp70 act 1, Wee1 degr inh 0 and NF-kB expr up 1.8.
For COc1ccc(NS(=O)(=O)c2cccc3nonc23)c(OC)c1 the results were APP 5'UTR act -2, APP 5UTR inh 2, STAT1 act 104, Hsp70 act 0, Wee1 degr inh -2 and NF-kB expr up 0.85.
Screening Cc1[nH]n(-c2ccccc2)c(=O)c1N=Nc1ccccc1 returned APP 5'UTR act 120, APP 5UTR inh -120, STAT1 act 128, Hsp70 act 0, Wee1 degr inh -5 and NF-kB expr up 4*.
For Cc1ccc(O)c(C=Nc2cc(C)ccc2O)c1 the results were APP 5'UTR act -1, APP 5UTR inh 1, STAT1 act 93, Hsp70 act 0, Wee1 degr inh 2 and NF-kB expr up 1.1.
`Oc1ccccc1N=Nc1nc(-c2ccccc2)c(-c2ccccc2)[nH]1` gave APP 5'UTR act -88, APP 5UTR inh 88*, STAT1 act 104, Hsp70 act -1, Wee1 degr inh 4 and NF-kB expr up 1.6.
Screening c1ccc2[nH]c(CSc3nc4ccccc4s3)nc2c1 returned APP 5'UTR act 29, APP 5UTR inh -29, STAT1 act 90, Hsp70 act 0, Wee1 degr inh 7 and NF-kB expr up 0.95.
Cc1ccc(-c2cc(=O)c3cc(Cl)ccc3[nH]2)cc1 was read as APP 5'UTR act 138*, APP 5UTR inh -138, STAT1 act 143*, Hsp70 act 1, Wee1 degr inh -2 and NF-kB expr up 1.8.
